# An excerpt weighted towards active compounds, which were near 11% of everything screened.
# SW480 rereplic = inducers of DNA re-replication in SW480 colon cancer cells; Potency, µM (titrated, usually from 46.1 µM), for the others: at the highest dose re-replication activation, most hits filed as activators; SW480 DNA re-replication, Hoechst DNA content imaging, 48 h; 340,000 tested, 1.8% active; AID 624297; also: potency is read from the fitted curve at half-maximal effect; % of control where 0% means no effect; nearly all actives have a fitted effect of over 55% in size
#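 Hoechst fluorescence of nuclei (405 nm excitation, 500-530 nm emission) measured by plate-scanning imager after 48 hr compound exposure at 37 C; re-replication scored as increased number of nuclei with elevated intensity.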
# RORgamma inh = blocks mouse ROR gamma transcriptional activity; Drosophila S2 Gal4-RORgamma UAS-luciferase reporter, 20 h; Potency, µM (doses to about 53.6 µM), for the others: at the top dose activity change, negative = inhibition, usual class: inhibitors; P51450; 310,000 tested, 5.4% active; also: potency is read from the fitted curve at half-maximal effect; % is scaled to controls: 0 for no effect and ±100 for the full control effect; nearly all actives have a fitted effect of over 60% in size
# Target sequence (P51450 whole entry, looked up, the tested form may be a part): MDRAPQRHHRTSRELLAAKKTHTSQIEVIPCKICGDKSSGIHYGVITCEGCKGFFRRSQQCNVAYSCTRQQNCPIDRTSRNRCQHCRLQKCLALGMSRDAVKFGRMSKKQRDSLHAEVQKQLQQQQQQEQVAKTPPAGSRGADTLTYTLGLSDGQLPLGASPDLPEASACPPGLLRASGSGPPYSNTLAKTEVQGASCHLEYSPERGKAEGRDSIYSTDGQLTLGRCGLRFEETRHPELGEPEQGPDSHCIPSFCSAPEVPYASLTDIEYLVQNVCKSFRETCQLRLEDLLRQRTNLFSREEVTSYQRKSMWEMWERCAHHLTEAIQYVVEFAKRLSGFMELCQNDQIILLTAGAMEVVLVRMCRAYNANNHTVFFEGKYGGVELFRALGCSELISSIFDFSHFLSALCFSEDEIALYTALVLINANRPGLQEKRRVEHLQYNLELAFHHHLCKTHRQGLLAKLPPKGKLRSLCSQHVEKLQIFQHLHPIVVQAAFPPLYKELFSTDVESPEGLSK
#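 Luciferase reporter read in Schneider cells carrying Gal4-RORγ (mouse) and UAS-Photinus luciferase; cells given compound 1 h before 700 uM copper sulfate induction, then incubated 20 h at ambient temperature.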
# IL-1B inflam inh = inflammasome signaling inhibition, IL-1 beta readout. THP-1 LPS/ATP IL-1B secretion, AlphaLISA, 16 h; hits give low values. activity change, % at 57.5 µM. 360,000 tested, 4.7% active. AID 743279; in the data active = activity change below about -50%; inconclusive = mostly about -30% to -49%; also: % is scaled to controls: 0 for no effect and ±100 for the full control effect
#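 THP-1 cells pretreated 1 hr with compounds (up to 57.5 uM final), then stimulated with LPS (250 ng/mL final) plus ATP (1.25 mM final); secreted IL-1B measured by AlphaLISA after 16 hr, decreased signal indicating inhibition.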
# MCF10A rerep = inducers of DNA re-replication in MCF 10A breast cells; MCF 10A DNA re-replication, Hoechst nuclear intensity, 48 h; 350,000 tested, 2.9% active; AID 624296; Potency, µM (series often up to 46.1 µM), for the others: at the highest dose activity, positive = re-replication, most hits filed as activators; also: potency is read from the fitted curve at half-maximal effect; % of control where 0% means no effect; nearly all actives have a fitted effect of over 50% in size
# VP16 counter = Gal4-VP16 reporter inhibition counter-screen; AID 2546; Potency, µM (doses to about 53.6 µM), without a hit: top-dose activity, negative = inhibition, usual class: inhibitors; 310,000 tested, 3.5% active; Drosophila S2 Gal4-VP16 UAS-luciferase, luminescence, 20 h;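 also: Gal4-VP16 expression switched on by copper sulfate through the metallothionein promoter; potency is read from the fitted curve at half-maximal effect; % is scaled to controls: 0 for no effect and ±100 for the full control effect; nearly all actives have a fitted effect of over 50% in size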
# Numbers without * were called inactive; ? = inconclusive; · = not tested or not shown; [ ] = another dose, or the depositor's remark. Unless noted, calls follow the shape of the dose curve; as a rule, active = well fitted curve in the direction sought with a large enough effect; inconclusive = small, poorly fitted or top-dose-only effect, or another doubt; inactive = no such curve, though single readings can be large; an effect the other way counts as inactive or inconclusive.
SMILES,SW480 rereplic,RORgamma inh,IL-1B inflam inh,MCF10A rerep,VP16 counter
Cc1csc2nc(CSc3ccc(Cl)cc3)cn12,3%,2%,-91*,29%,-22%
O=c1cc(CN2CCN(C/C=C/c3ccccc3)CC2)c2cc(O)c(-c3ccccc3)cc2o1,18µM*,8%,?,13%,-24%
C/C=C/OC(=O)NC(c1ccccc1)[C@]1(C(C)=O)CCOC1=O (some centres not stated),·,9%[10 µM],·,·,-7%[10 µM]
Cn1c(=O)c(-c2ccc(Cl)cc2)nc2cnc(Oc3ccccc3)nc21,·,3%,·,·,-16%
CCc1ccc(S(=O)(=O)ON2C(=O)c3ccccc3C2=O)cc1,?,14%,-28,18µM*,-6%
Cc1cc(C)n2c(Nc3c(C)cccc3C)c(CC(C)C)nc2n1,·,·,-4,·,·
CN(C)CCCN(C(=O)c1ccc([N+](=O)[O-])o1)c1nc2cc3c(cc2s1)OCO3,12µM*,13µM*,-1,4%,?
COc1ccc(CNS(=O)(=O)CCNC(=O)c2cccc(OC)c2)cc1,-3%,·,0,3%,·
CCOC(=O)c1[nH]c2c(c1C)C(=O)CC(c1ccco1)C2 (configuration not stated),0.18µM*,?,82,9.2µM*,-5%
O=C(CNC(=S)N(Cc1ccccc1)Cc1ccccc1F)NCCc1ccccc1,1%,13µM*,-18,?,-28%
O=C(N/N=C/c1ccc([N+](=O)[O-])o1)c1ccc(O)cc1,?,11µM*,63,?,13µM*
Nc1nc(CCl)nc(Nc2cccc3ccccc23)n1,?,11µM*,-100*,?,10µM*
Cc1ccccc1OCCc1c(C)[nH]c(=S)[nH]c1=O,3.7µM*,?,57,?,-17%
CCCCC/C=C\C[C@@H](O)/C=C/C=C\CCC(=O)O,·,4%,·,·,-2%
CCC(C)(C)C1CCC(NC(=O)c2ccc(S(=O)(=O)N3CCOCC3)cc2)CC1 (configuration not stated),-3%,·,-2,6.5µM*,·
COc1cccc(NC(=O)CN(C2=NC3CS(=O)(=O)CC3S2)c2cccc(C)c2)c1 (configuration not stated),0%,42%,-65*,20%,-3%
O=C(N/N=C\c1ccc(Cl)s1)C1COc2ccccc2O1 (configuration not stated),16µM*,0.63µM*,-8,?,0.89µM*
CNC(=S)N(CCc1c(C)[nH]c2ccc(Cl)cc12)Cc1cccnc1,0%,-35%,?,-1%,-13%
CC(C)(C)c1ccc(S(=O)(=O)N2CCC(NC(=O)c3ccco3)CC2)cc1,-1%,-10%,1,7%,7%
CCOC(=O)[C@]12CCCC=C1N(Cc1ccccc1)C(=O)[C@H](CC(=O)NCc1ccccc1)C2,·,·,-5,·,·
CCCCCN(CCCCC)C(=O)[C@H](CCC(=O)O)NC(=O)[C@H](Cc1ccc(OP(=O)(O)O)cc1)NC(C)=O,·,12%,·,·,-1%
COc1ccc(OC)c(S(=O)(=O)ON2C(=O)c3ccccc3C2=O)c1,?,5.6µM*,-13,6.5µM*,7.9µM*
COc1ccccc1/C=C/C=N/n1c(-c2ccc(Cl)cc2)n[nH]c1=S,-14%,-28%,12,?,-10%
O=c1cc(-c2ccccc2)oc2c1ccc1ccccc12,·,0%,·,·,-19%
Cc1cc(NC(=O)c2ccc([N+](=O)[O-])o2)ccc1NC(=O)c1ccco1,2.3µM*,4%,-92*,?,0%
Cc1cc(C)nc(SCC(=O)Nc2ccc(S(=O)(=O)Nc3ncccn3)cc2)n1,-27%,1%,9,-9%,?
C=CC(=O)Nc1sc2c(c1C(N)=O)CCCC2,?,·,-109*,21µM*,·
COc1ccccc1Nc1nc(N)nc(CN2CCc3ccccc3C2)n1,2%,11µM*,-5,7%,?
COc1ccc(/C=N\NC(=O)c2ccccc2F)cc1COc1ccc(F)cc1,3%,-28%,35,6%,-8%

# High-throughput results: PubChem, National Center for Advancing Translational Sciences (NCATS)
